RmlC RmlD mix – mixture blocks RmlC and RmlD coupled enzyme activity. 0.39% of 110,000 active. inhibition, % at 5.5 µM. RmlC/RmlD coupled enzyme inhibition, 384-well mixture HTS; in the data active = inhibition above about 30%, passing the limit was not always enough
HIV RNase H inh – blocks HIV-1 RNase H cleavage of RNA/DNA duplex; RT-RNase H RNA/DNA duplex cleavage, fluorescence; 1.9% of 65,000 active; inhibition, % at 10 µM; P04585; AID 565; in the data active = inhibition above about 50%
Active calls of the source: *; u = inconclusive; x = no result given; + = active, no number. Many of the other results were omitted from the sample, so hits are more common in it than they were.

SMILES	RmlC RmlD mix	HIV RNase H inh
O=C(COC(=O)Cc1ccc(S(=O)(=O)N2CCOCC2)s1)Nc1ccc2c(c1)OCO2	8	x
Cc1sc2nc(SCC(=O)c3cc(C)n(CC4CCCO4)c3C)n(C(C)C)c(=O)c2c1C (centres undefined)	13	-1
CC(C)CC(CO)N1CCN(C(=O)c2cccc(C(F)(F)F)c2)CCC1=O (centres undefined)	-33	x
Cc1ccc(S(=O)(=O)N2CCC(=O)N(C(COCc3ccc(Cl)cc3)Cc3ccccc3)CC2)cc1 (centres undefined)	-11	x
CCS(=O)(=O)N1CCN(c2nc(-c3ccccc3)cs2)CC1	16	56*
CCCNC(=O)c1onc(CSc2ccc(Cl)cc2)c1C(=O)NCCC(C)C	2	x
CC1(C)CC2CC(C)(CN2C(=O)COC(=O)c2ccc(Cl)c(N)c2)C1 (centres undefined)	-5	x
CCOC(=O)c1sc2nc(-c3ccco3)c3c(c2c1N)CC(C)(C)OC3	12	90*
CCN(CCO)c1nc(SC)nc2c1sc1nc(-c3ccco3)c3c(c12)CCC3	6	x
Nc1nnc(CCC2CCCCC2)s1	-9	-21
O=C(NCc1cccc(C(F)(F)F)c1)C1CC(c2ccccc2C(F)(F)F)=NO1 (centres undefined)	1	x
CC(=O)N=c1sc(S(N)(=O)=O)nn1C	-15	67*
CC(=O)c1ccc(C#CC(C)(C)O)s1	4	-10
Nc1c(Cl)cc(-c2csc(N3CCCC3c3nc4cc(Cl)c(N5CCCCC5)cc4n3CCCO)n2)cc1Cl (centres undefined)	-12	x
O=C(NCCc1ccc(Cl)cc1)C1CCC(=O)N1Cc1ccc(F)cc1 (centres undefined)	10	x
O=C(CSc1nnc(COc2ccc3c(c2)CCCC3)o1)Nc1ccc(F)cc1	5	59*
Cc1nn(C(=O)c2cccs2)c(C)c1CN1C(=O)c2ccccc2C1=O	-6	64*
O=C(NCc1ccccn1)c1cn(CCc2ccccc2)nn1	10	68*
Cc1c(C)c2cc(Cl)c(OCc3nn[nH]n3)cc2oc1=O	-6	-1
COc1cccc(CN2C[C@]34C=C[C@@H](C[C@@H]3S2(=O)=O)O4)c1	-6	x
COc1ccc(-c2c(=O)n(OCc3ccccn3)c3ccccc3[n+]2[O-])cc1OC	7	56*
Cc1oc(-c2ccc(F)cc2)cc1-c1nn2c(-c3ccoc3C)nnc2s1	6	63*
Cc1ccc2cc3cc(C(=O)NCc4ccco4)oc3nc2c1	34	51*
CCOC(=O)Cc1csc(NC(=O)CCN2C(=O)c3ccccc3C2=O)n1	-13	-3
CC(C)n1c2ccccc2c2nnc(SCC(=O)OCN3C(=O)c4ccccc4C3=O)nc21	117*	7
SMILES	RmlC RmlD mix	HIV RNase H inh
COc1ccc(Oc2nc(Oc3ccc(OC)cc3)nc(Oc3ccc(OC)cc3)n2)cc1	-21	57*
O=c1[nH]ccc2c(O)cccc12	12	x
COc1ccc(NC(=O)CSc2nnc(CNc3ccc(F)cc3)o2)c(OC)c1	-3	1
Cc1cc(=O)[nH]c2c(C)c(Cl)ccc12	-10	-96
Cc1c(OC(=O)CNC(=O)OC(C)(C)C)ccc2c3c(c(=O)oc12)CCC3	u	-16
CCCCNc1c(C(=O)OCC)c(C)nc2c1cnn2CC	28	x
O=C(Nc1ccccc1)C1=C[C@@H](c2ccc(C(F)(F)F)cc2)C[C@@H](OCCCCO)O1	-11	x
O=C(c1cc(-c2ccco2)on1)N1CCN(c2ccccc2)CC1	-13	-6
Cn1cccc1Cc1nnc(SCC(=O)Nc2ccc(Cl)cc2)n1-c1ccc(F)cc1	-3	-39
CN1C(C(=O)NCc2ccc(OC(F)(F)F)cc2)CC2Cn3c(nc4ccccc43)C21 (centres undefined)	3	x
NCCCC[C@H](NC(=O)C1CCNCC1)c1nnc(CN)o1	-7	x
COC(=O)c1sc2nc(N3CCCCC3)c3c(c2c1N)CC(C)(C)N(C)C3	37*	-5
COC(=O)c1cnc2ccccc2n1	-11	x
CCOC(=O)c1c(N)sc(=S)c2c1CCC2	0	48
CCCc1nnc(NC(=O)c2c(O)c3cccc4c3n(c2=O)CCC4)s1	10	72*
COc1cccc(N=Cc2ccc(O)cc2O)c1	5	53*
CC(C)OC(=O)CSc1nnc(-c2ccncc2)n1N	-5	5
O=C(CN1C(=O)NC2NC(=O)NC21)NC1CCCCC1 (centres undefined)	x	-10
O=C(Nn1c(-c2ccccc2)nc2ccccc2c1=O)C1CCC1	-3	-1
Cc1c(C)c2cc(Cl)c(O)c(CN3CCN(C)CC3)c2oc1=O	97*	3
COc1ccc(N2CCN(Cc3cc(=O)oc4ccc(C)cc34)CC2)cc1	-9	x
CCOC(=O)c1c(NC(=O)c2csc(C)c2)sc(C(C)=O)c1C	x	-11
Cc1ccc(O)c(C(=O)c2cnc3c(c2)CN(C)C(=O)N3)c1	10	x
O=C1c2cnc3nc(SCc4ccc(Cl)cc4)nn3c2CC2c3ccccc3CCN12 (centres undefined)	-118	x
CC(C)=CCc1c(O)c(CC=C(C)C)c2c(c1O)-c1cc(O)c(O)cc1CC2	7	x
SMILES	RmlC RmlD mix	HIV RNase H inh
CC(C)OC(=O)CC(=O)CSc1nc2c(cc1C#N)CCC2	97*	6
CCOC(=O)c1c(C)[nH]c(C)c1C(=O)COC(=O)c1ccc(Cl)c(S(N)(=O)=O)c1	-10	x
CC(C)CC(C(=O)Nc1oc(-c2ccco2)c(-c2ccco2)c1C#N)N1C(=O)c2ccccc2C1=O (centres undefined)	10	62*
CCOCCn1c(SCC(=O)OCc2ccccc2)nc2c1c(=O)[nH]c(=O)n2C	-5	86*
CC(C)N1C(=O)CCC1C(=O)NCc1ccccc1Cl (centres undefined)	x	-8
CS(=O)(=O)N1CCN(c2nc(-c3ccccc3)cs2)CC1	-8	-1
CN(C(=O)CSc1nnc2ccccn12)C1CCS(=O)(=O)C1 (centres undefined)	5	x
Cc1cc(=O)[nH]c2c(C)c(N)ccc12	59*	-2
COCc1nnc(NC(=O)c2ccc(S(=O)(=O)N(C)C3CCCCC3)cc2)o1	-17	25
COc1ccc(-n2nnnc2-c2cn(C)nc2C(F)(F)F)cc1	20	x
COCCNc1cc(C)c(C#N)c2nc3ccccc3n12	36*	-7
N#Cc1cc2c(nc1SCC(N)=O)CCCCC2	-8	x
COc1cccc(NC(=O)CSc2nc3c(c(-c4ccco4)c2C#N)CCCC3)c1	13	58*
CCOC(=O)c1ccc2c(c1)C1C=CCC1C(C(=O)O)N2 (centres undefined)	1	52*
O=C1CC(Sc2nnc(-c3ccccc3O)o2)C(=O)N1c1ccccc1 (centres undefined)	x	55*
CCCCc1nc2ccccc2c(=O)n1NC(=O)c1c(O)c2c(n(CC(C)C)c1=O)CCCC2	-7	52*
CN(CC(=O)Nc1sccc1C#N)C1CCCCC1	4	58*
Cc1noc(C)c1CSCC(=O)OCc1nc2ccccc2c(=O)n1CC#N	-6	-5

Screening data deposited in PubChem BioAssay by several laboratories.
